Source: the supplement of paper PMC9950053
Counter-ions that a name gives are not always drawn.

How the values were obtained:
Details in all cases: 10 µM; exposure time: 3 h pre-incubation + 3 h imaging
[1] = system: Danio rerio larvae (5 dpf); experiment: habituation (activity change first vs second 5 min of 1-s interval sound, period 17) minus DMSO control (percentage points); higher = larger habituation measure than DMSO larvae
Procedure, shortened: (§1)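 Zebrafish larvae (wild-type, 5 dpf) were imaged every 6 s at 28.5 °C and tracked with Z-LaP Tracker after 3 h of compound exposure at 10 µM final, which continued for the 3 h of imaging. Only detections of at least 0.5 probability were kept, and larvae moving under 1% of the time were dropped. Behavioural measures are reported as the group mean minus the control mean in percentage points. Group size was 48 and control size was 844.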

[2] = system: Danio rerio larvae (5 dpf); experiment: 1-h baseline activity (% time moving, periods 1-6) minus DMSO control (percentage points); higher = more locomotor activity than DMSO larvae
Procedure, shortened: as §1

[3] = system: Danio rerio larvae (5 dpf); experiment: combined optomotor response (time in upper well half, down vs up moving lines, periods 7-14) minus DMSO control (percentage points); higher = stronger optomotor response than DMSO larvae
[4] = system: Danio rerio larvae (5 dpf); experiment: excitability (activity period 17 minus period 16, 1-s interval sound) minus DMSO control (percentage points); higher = more acoustic excitability than DMSO larvae
Procedure, shortened: as §1

| SMILES | habituation [1] | 1-h baseline activity [2] | combined optomotor response [3] | excitability [4] |
| --- | --- | --- | --- | --- |
| CC(C)c1nc(N(C)S(C)(=O)=O)nc(-c2ccc(F)cc2)c1/C=C/[C@@H](O)C[C@@H](O)CC(=O)O [Rosuvastatin calcium] | 1.27 |  |  |  |
| COc1cccc2c1C(=O)c1c(O)c3c(c(O)c1C2=O)C[C@@](O)(C(=O)CO)C[C@@H]3O[C@H]1C[C@H](N)[C@H](O)[C@H](C)O1 [Doxorubicin hydrochloride] | 0.248 |  |  |  |
| COc1ccc(C[C@@H](C)NC[C@H](O)c2ccc(O)c(NC=O)c2)cc1 [Arformoterol tartrate] |  | 41.7 | -7.68 |  |
| CN1CCN2c3ncccc3Cc3ccccc3C2C1 (stereo not given) [Mirtazapine] |  |  |  | 4.38 |
| CC(=O)Oc1ccccc1C(=O)O [Aspirin] |  |  | -1.47 | 10.3 |
| COC(=O)C1=C(C)NC(C)=C(C(=O)OC(C)C)C1c1cccc2nonc12 (stereo not given) [Isradipine] | -15.1 |  | -14.7 |  |
| CC(C)CN(C[C@@H](O)[C@H](Cc1ccccc1)NC(=O)O[C@H]1CO[C@H]2OCC[C@H]21)S(=O)(=O)c1ccc(N)cc1 [Darunavir] |  | 10.3 |  | -0.913 |
| Nc1nc2[nH]cc(CCc3ccc(C(=O)N[C@@H](CCC(=O)O)C(=O)O)cc3)c2c(=O)[nH]1 [Pemetrexed] |  | -1.52 | 1.31 |  |
| CCC(=O)O[C@]1(C(=O)SCF)[C@H](C)C[C@H]2[C@@H]3C[C@H](F)C4=CC(=O)C=C[C@]4(C)[C@@]3(F)[C@@H](O)C[C@@]21C [Fluticasone propionate] |  |  | 2.4 | 3.16 |
| Cc1ccc(-c2cc(C(F)(F)F)nn2-c2ccc(S(N)(=O)=O)cc2)cc1 [Celecoxib] |  | -5.62 | 0.0816 |  |
| CC(C)[C@H]1CC[C@H](C(=O)N[C@H](Cc2ccccc2)C(=O)O)CC1 [Nateglinide] |  | 3.52 | 3.95 |  |
| N#Cc1ccc(C(c2ccc(C#N)cc2)n2cncn2)cc1 [Letrozole] |  | -4.77 | -0.923 |  |
| CCOc1nc2cccc(C(=O)O)c2n1Cc1ccc(-c2ccccc2-c2noc(=O)[nH]2)cc1 [Azilsartan] |  |  | 0.518 | 4.01 |
| CN1CC(=O)N2[C@H](c3ccc4c(c3)OCO4)c3[nH]c4ccccc4c3C[C@@H]2C1=O [Tadalafil] |  |  | -1.2 | 5.81 |
| Cc1ccc(NC(=O)c2ccc(CN3CCN(C)CC3)cc2)cc1Nc1nccc(-c2cccnc2)n1 [Imatinib mesylate] |  |  |  | 13.3 |
| Nc1cc(N2CCCCC2)nc(N)[n+]1[O-] [Minoxidil] | 7.65 |  | -1.34 | 0.502 |
| Cc1nc(Nc2ncc(C(=O)Nc3c(C)cccc3Cl)s2)cc(N2CCN(CCO)CC2)n1 [Dasatinib] |  | -12.5 | -2.04 | 17.4 |
| C/C(O)=C(\C#N)C(=O)Nc1ccc(C(F)(F)F)cc1 [Teriflunomide] | -2.85 |  | -4.96 |  |

| SMILES | habituation [1] | 1-h baseline activity [2] | combined optomotor response [3] | excitability [4] |
| --- | --- | --- | --- | --- |
| NC(=O)N1c2ccccc2C=Cc2ccccc21 [Carbamazepine] | 2.97 |  | 6.15 | 1.07 |
| CCCCNc1cc(C(=O)O)cc(S(N)(=O)=O)c1Oc1ccccc1 [Bumetanide] |  | 3 | 9.27 |  |
| CCN(Cc1ccncc1)C(=O)C(CO)c1ccccc1 (stereo not given) [Tropicamide] |  |  | 0.19 | -2.02 |
| OC(CNCC(O)C1CCc2cc(F)ccc2O1)C1CCc2cc(F)ccc2O1 (stereo not given) [Nebivolol hydrochloride] |  | -2.33 | -9.95 | 12.7 |
| CO[C@H]1/C=C/O[C@@]2(C)Oc3c(C)c(O)c4c(O)c(c5c(nc6cc(C)ccn65)c4c3C2=O)NC(=O)/C(C)=C\C=C\[C@H](C)[C@H](O)[C@@H](C)[C@@H](O)[C@@H](C)[C@H](OC(C)=O)[C@@H]1C [Rifaximin] |  | -1.58 | 2.32 |  |
| Cc1nc(-c2ccc(OCC(C)C)c(C#N)c2)sc1C(=O)O [Febuxostat] | -3.37 |  | 1.46 |  |
| COc1ccc(Cl)cc1C(=O)NCCc1ccc(S(=O)(=O)NC(=O)NC2CCCCC2)cc1 [Glibenclamide] |  | -0.0251 | 1.3 |  |
| CC(=O)O[C@H]1C(=O)[C@@]2(C)[C@H]([C@H](OC(=O)c3ccccc3)[C@]3(O)C[C@H](OC(=O)[C@H](O)[C@@H](NC(=O)c4ccccc4)c4ccccc4)C(C)=C1C3(C)C)[C@]1(OC(C)=O)CO[C@@H]1C[C@@H]2O [Taxol] |  | 1.47 | -0.695 |  |
| Nc1nc2c(ncn2COCCO)c(=O)[nH]1 [Acyclovir] | 2.18 |  |  |  |
| O=C(O)c1cc(/N=N/c2ccc(S(=O)(=O)Nc3ccccn3)cc2)ccc1O [Sulfasalazine] |  |  | 1.33 | 0.715 |
| COc1cc2ncnc(Nc3ccc(F)c(Cl)c3)c2cc1OCCCN1CCOCC1 [Iressa] | 1.15 | -6.95 | 5.72 |  |
| COc1ccc([C@@H]2Sc3ccccc3N(CCN(C)C)C(=O)[C@@H]2OC(C)=O)cc1 [Diltiazem hydrochloride] |  |  | 1.37 | 1.06 |
| Cn1nnc2c(C(N)=O)ncn2c1=O [Temozolomide] | 4.81 |  | 5.41 |  |
| Cc1ccc(N(CC2=NCCN2)c2cccc(O)c2)cc1 [Phentolamine Mesylate] |  | 7.71 | 7.07 |  |
| C[C@]12CC[C@@H]3c4ccc(O)cc4C[C@@H](CCCCCCCCC[S+]([O-])CCCC(F)(F)C(F)(F)F)[C@H]3[C@@H]1CC[C@@H]2O (stereo not given in full) | -2.02 |  | 2.46 |  |
| CN1CCN(CCCN2c3ccccc3Sc3ccc(Cl)cc32)CC1 [Prochlorperazine dimaleate] |  |  | 6.24 | 27.2 |
| CCOC(=O)c1ncn2c1CN(C)C(=O)c1cc(F)ccc1-2 [Flumazenil] | -2.62 |  | 3.13 |  |
